# Assay results as given in PubChem BioAssay AID504333 (National Center for Advancing Translational Sciences (NCATS), 2011).
# Hit rate of the full screen: of about 360,000 compounds, about 16,000 (4.4%) were called active. Roughly 9% stayed inconclusive and do not appear here. For the sample, actives were picked, then their nearest neighbours and some compounds at random. Values without a mark were called inactive. Calls come from the whole dose curve; as a rule, active = well fitted inhibition curve with a large enough effect; inconclusive = small, poorly fitted or top-dose-only effect; inactive = no such curve, though single readings can be large or run the other way.
# Target: Bromodomain adjacent to zinc finger domain protein 2B (Homo sapiens) (UniProt Q9UIF8)
# Sequence (Q9UIF8 whole entry, looked up, the tested form may be a part): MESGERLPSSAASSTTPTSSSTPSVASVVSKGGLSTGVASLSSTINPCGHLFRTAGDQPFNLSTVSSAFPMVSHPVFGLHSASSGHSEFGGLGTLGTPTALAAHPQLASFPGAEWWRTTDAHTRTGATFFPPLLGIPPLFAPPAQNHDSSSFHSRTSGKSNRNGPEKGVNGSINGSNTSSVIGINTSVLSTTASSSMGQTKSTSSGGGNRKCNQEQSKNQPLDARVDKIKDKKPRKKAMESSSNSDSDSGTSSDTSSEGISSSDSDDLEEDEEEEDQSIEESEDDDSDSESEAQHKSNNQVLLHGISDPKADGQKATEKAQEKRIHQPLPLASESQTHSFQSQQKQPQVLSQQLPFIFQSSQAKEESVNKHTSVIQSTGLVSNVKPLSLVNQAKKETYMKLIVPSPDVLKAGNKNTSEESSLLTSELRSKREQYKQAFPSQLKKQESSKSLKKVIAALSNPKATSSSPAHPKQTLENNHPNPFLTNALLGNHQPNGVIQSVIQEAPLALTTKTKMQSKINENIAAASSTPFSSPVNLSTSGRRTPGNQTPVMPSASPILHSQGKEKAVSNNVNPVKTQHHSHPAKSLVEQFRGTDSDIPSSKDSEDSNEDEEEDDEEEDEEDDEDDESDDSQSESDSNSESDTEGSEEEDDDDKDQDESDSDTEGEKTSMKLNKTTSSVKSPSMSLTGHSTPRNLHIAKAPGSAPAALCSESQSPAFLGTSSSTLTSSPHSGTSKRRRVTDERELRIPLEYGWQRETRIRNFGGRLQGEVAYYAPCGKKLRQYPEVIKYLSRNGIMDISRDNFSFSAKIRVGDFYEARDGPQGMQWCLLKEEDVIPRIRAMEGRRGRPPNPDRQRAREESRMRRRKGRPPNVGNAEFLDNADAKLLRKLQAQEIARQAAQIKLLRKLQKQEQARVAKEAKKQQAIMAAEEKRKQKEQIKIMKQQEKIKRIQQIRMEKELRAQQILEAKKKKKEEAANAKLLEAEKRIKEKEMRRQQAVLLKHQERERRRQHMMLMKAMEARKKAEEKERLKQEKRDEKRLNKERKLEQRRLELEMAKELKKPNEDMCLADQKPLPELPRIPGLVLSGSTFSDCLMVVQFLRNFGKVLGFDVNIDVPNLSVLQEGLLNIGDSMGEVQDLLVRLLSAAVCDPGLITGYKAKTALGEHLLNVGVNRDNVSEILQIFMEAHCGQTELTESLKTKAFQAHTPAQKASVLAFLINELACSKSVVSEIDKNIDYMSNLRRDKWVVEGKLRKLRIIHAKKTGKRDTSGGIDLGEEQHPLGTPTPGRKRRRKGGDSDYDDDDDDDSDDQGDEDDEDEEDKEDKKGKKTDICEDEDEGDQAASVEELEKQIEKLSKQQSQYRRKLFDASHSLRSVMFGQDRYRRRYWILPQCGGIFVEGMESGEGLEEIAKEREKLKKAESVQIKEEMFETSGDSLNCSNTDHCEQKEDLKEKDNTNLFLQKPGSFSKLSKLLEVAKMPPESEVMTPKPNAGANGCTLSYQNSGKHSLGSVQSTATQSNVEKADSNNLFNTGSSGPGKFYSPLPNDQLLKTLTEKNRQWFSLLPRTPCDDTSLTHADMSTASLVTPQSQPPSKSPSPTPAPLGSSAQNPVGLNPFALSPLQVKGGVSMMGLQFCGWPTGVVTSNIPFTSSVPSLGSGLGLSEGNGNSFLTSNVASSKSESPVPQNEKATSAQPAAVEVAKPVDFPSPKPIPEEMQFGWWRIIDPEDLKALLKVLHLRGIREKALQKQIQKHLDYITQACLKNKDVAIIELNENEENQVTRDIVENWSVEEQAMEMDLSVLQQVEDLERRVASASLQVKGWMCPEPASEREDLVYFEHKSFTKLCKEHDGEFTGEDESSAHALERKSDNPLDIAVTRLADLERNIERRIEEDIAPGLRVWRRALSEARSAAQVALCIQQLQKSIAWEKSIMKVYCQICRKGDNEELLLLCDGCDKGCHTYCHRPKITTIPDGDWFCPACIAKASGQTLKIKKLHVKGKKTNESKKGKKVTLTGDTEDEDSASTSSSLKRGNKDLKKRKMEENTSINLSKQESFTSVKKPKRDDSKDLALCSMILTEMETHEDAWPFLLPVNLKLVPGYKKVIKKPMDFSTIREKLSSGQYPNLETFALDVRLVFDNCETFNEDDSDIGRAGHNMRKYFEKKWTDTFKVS
# Assay: qHTS Assay for Inhibitors of BAZ2B; note: nearly all actives have a fitted effect of over 60% in size
# Settings: AlphaScreen BAZ2B-H3K14Ac peptide displacement; series mostly up to 114 µM; activity change, negative = inhibition: at the top concentration
# Outline: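 Complex of BAZ2B and biotin-H3K14Ac (50 nM apiece) forms over 30 min at RT, then faces library compounds up to 110 uM for another 30 min; AlphaScreen beads added, 20 min dark incubation, luminescence read.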
# % is set by controls: 0 for no effect and ±100 for the full control effect; potency is the fitted concentration of half-maximal effect.
SMILES,"activity change, negative = inhibition",Potency
Cc1nn(Cc2ccccc2)c(C)c1C(=O)NCCN1C(=O)S/C(=C\c2ccc(F)cc2)C1=O,16.3%,
Oc1c(C=Nc2cccc3nsnc23)ccc2ccccc12,,50.1 µM (active)
COc1ccc(CNC(=O)CSc2nc3ccccc3nc2Cc2ccccc2)cc1,3.24%,
Cc1nc2nc(SCC(=O)N(Cc3ccccc3)C(C)C)nn2c(C)c1Cc1ccccc1Cl,-18.1%,
CCc1ccc(C2CC(=O)c3c([nH]c(C(=O)OCc4ccc(C)cc4)c3C)C2)cc1 (centres undefined),-5.92%,
COc1ccccc1Cn1c(CO)nc2ccccc21,-9%,
CCCC(=O)OCC(=O)Nc1cc(Cl)ccc1[N+](=O)[O-],,39.8 µM (active)
CC1(C)NC(=O)N(CCOc2cccc(Oc3ccccc3)c2)C1=O,2.52%,
O=C(Nc1cccc2cccnc12)c1cccc(N2C(=O)CCC2=O)c1,2.18%,
CCCN1CCN(CCCNC(=O)c2ccc3nc(Cc4ccccc4)oc3c2)CC1,-14.6%,
O=C(CN1CCN(S(=O)(=O)/C=C/c2ccccc2)CC1)NC(=O)NCc1ccco1,,50.1 µM (active)
CN1CCN(C2(CNC(=O)COc3ccc(C(C)(C)C)cc3)CCCCC2)CC1,-24.8%,
CCOc1ccc(-c2nonc2NC(=O)c2oc3ccc(CC)cc3c2C)cc1,45.4%,
COc1cc(OC)c(C(=O)Nc2ccc(N(C)C)cc2)cc1OC,,50.1 µM (active)
Cc1ccc2cccc(NC(=O)c3cccc4ccccc34)c2n1,31.4%,
COc1ccccc1N1CCN(c2ncnc3onc(-c4ccc(F)cc4)c23)CC1,3.92% [at 57.1 µM],
COc1ccc(-c2nc3ccc(C(=O)NCc4ccc(C)cc4)cc3nc2-c2ccc(OC)cc2)cc1,23.8%,
CCOC(=O)c1ccc(NC(=O)C2CCN(S(=O)(=O)c3ccc4c(c3)CCCC(=O)N4)CC2)cc1,4.44% [at 57.1 µM],
COc1cc(CN2CC(C)CC(C)C2)cc([N+](=O)[O-])c1O (centres undefined),-4.76%,
Cc1c(NS(=O)(=O)c2ccc(NC3CCCC3)c([N+](=O)[O-])c2)c(=O)n(-c2ccccc2)n1C,-27.8%,
O=C(CCCl)Nc1ccc(S(=O)(=O)NCc2ccco2)cc1,-31%,
CN(C)C(=O)c1coc2nc3ccccc3nc12,-3.28%,
COc1ccc(CNC(=O)Cc2ccc(-c3ccccc3)cc2)cc1OC,-25%,
CC(OC(=O)CN1C(=O)COc2ccccc21)C(=O)NCc1ccc(F)cc1 (centres undefined),13.9%,
O=C(O)CCC(=O)N(Cc1cccs1)Cc1cccs1,,56.2 µM (active)

SMILES,"activity change, negative = inhibition",Potency
O=C(Cn1nc(Cc2cccnc2)c2ccccc2c1=O)N1CCN(c2ccccc2F)CC1,-14%,
CC(C)(C)OC(=O)NCCCCCNC(=O)c1nc[nH]c1C(=O)NCc1ccccc1,-6.92%,
Cc1ccc(C(=O)Nc2nc(-c3ccccc3)ns2)cc1,1.63%,
CCOCCCNc1nc(-c2ccccc2)nc2ccccc12,6.2%,
CCOC(=O)c1c(-c2ccc(OC)cc2)oc2ccc(OCc3ccc(C(=O)OC)cc3)cc12,18.6%,
O=C(NCCc1ccc(Cl)cc1)c1ccc2c(c1)N(Cc1ccc(F)cc1)C(=O)CS2,-2.79%,
NS(=O)(=O)c1ccc(NC(=O)COc2ccc(S(=O)(=O)NC3CCCCC3)cc2)cc1,0.548%,
Cc1cccc(N2CCN(c3ccc(C(=O)O)cc3NC(=O)c3ccccc3F)CC2C)c1 (centres undefined),,56.2 µM (active)
CCC(=O)N1c2ccccc2CC1C(=O)N1CCN(c2ccccc2F)CC1 (centres undefined),-9.61%,
Cn1ccc2cc(S(=O)(=O)N3CCCC(C(=O)NCc4ccccc4F)C3)ccc21 (centres undefined),-3.06%,
O=C(CSc1ccccc1)Nc1ccc(C(=O)Nc2cccc(O)c2)cc1,3.89%,
Cc1ccc(-c2nc(CS(=O)(=O)CC(=O)NCc3ccccc3Cl)c(C)o2)cc1,-9.42%,
COc1cc(CN(C(=O)c2ccccc2Br)c2ccccn2)cc(OC)c1OC,-18.4%,
Cc1ccccc1-c1nc2cc(NC(=O)c3cccc(OCCC(C)C)c3)ccc2o1,7.98%,
Cc1cc(C(=O)NNC(=O)c2ccccc2O)c(C)o1,-5.59%,
C/C(=C\C(=O)c1cccnc1)Nc1ccc(C)c(C)c1,,50.1 µM (active)
CC(C)NC(=O)C1CCC(Cn2c(=O)c3sccc3n(Cc3ccc(F)cc3)c2=O)CC1 (centres undefined),-5.59%,
Cc1ccc(NS(=O)(=O)c2ccc(N/N=C/c3ccccc3OCC(=O)O)c([N+](=O)[O-])c2)c(C)c1,,7.94 µM (active)
Brc1ccccc1C1N=C(c2ccccc2)NO1 (centres undefined),9.17%,
Cc1cc(OCCCN2CCN(Cc3ccccc3)CC2)ccc1[N+](=O)[O-],,17.8 µM (active)
CN(C)CCCNC(=S)NCc1ccc(Cl)cc1,11.6%,
CC(C)(C)C1C/C(=C/c2ccco2)C(=O)/C(=C/c2ccco2)C1 (centres undefined),,25.1 µM (active)
O=C(Cc1ccc(F)cc1)N/N=C/c1ccc2c(c1)OCO2,3.35%,
CC(C)=C(NC(=O)c1ccccc1)C(=O)N/N=C(\C)c1ccccc1O,-7%,
COc1ccc(NC(C(=O)Nc2cccc(C(C)=O)c2)c2ccccc2)cc1 (centres undefined),,50.1 µM (active)

SMILES,"activity change, negative = inhibition",Potency
COc1ccc(S(=O)(=O)c2c(Nc3cccc(Cl)c3)sc(C(=O)c3ccccc3)c2N)cc1,-20.4%,
CN=c1scc(-c2cc(OC)ccc2OC)n1/N=C/c1c(C)[nH]c2ccccc12,,35.5 µM (active)
Cc1cccc(Cn2c(CN3CCC(C(=O)NCc4ccccc4Cl)CC3)cc3ccccc32)c1,-15.4%,
O=C(O)c1c(CNCc2cccc(F)c2)c2ccccc2n1Cc1ccccc1,-0.857%,
CN(C)c1ccc(/C=C/C(=O)c2ccc(C(C)(C)C)cc2)cc1[N+](=O)[O-],,8.91 µM (active)
N#Cc1ccc(CSc2ncccn2)cc1,-21.7%,
CCOC(=O)c1cnc2c(C)cc(Cl)cc2c1NCCc1ccc(OC)c(OC)c1,8.49%,
COc1cc(CN2CCCN(C)CC2)c([N+](=O)[O-])cc1OC,-9.5%,
CCCCCn1c(CCNC(=O)c2ccc(F)cc2)nc2ccccc21,0.99%,
CCN1CCN(C(c2cccnc2)c2cc(Cl)c3cccnc3c2O)CC1 (centres undefined),,11.2 µM (active)
CCN1CCN(c2ncnc3c2cnn3-c2ccc(C)c(C)c2)CC1,-2.62%,
O=c1c2ccccc2n(Cc2cccc(Cl)c2)c(=O)n1Cc1ccccc1,-8.19%,
Cc1cc(NC(=O)CSc2nc3cc(Cl)ccc3c(=O)n2Cc2ccco2)no1,-20.2%,
Cc1ccc2ncc(C(=O)Nc3ccc(OC(F)(F)F)cc3)c(=O)n2c1,2.09%,
COc1ccccc1N1CCN(Cc2ccc(OC)c3ccccc23)CC1,,28.2 µM (active)
Cc1ccc(S(=O)(=O)n2nc(-c3ccc(Cl)cc3)nc2NCc2ccccc2)cc1,3.65%,
Cc1cc2c(cc1C)N(C(=O)CN1C(=O)c3ccccc3C1=O)C(C)(C)c1ssc(=S)c1-2,,8.91 µM (active)
O=C(Cn1c(=O)nc(-c2ccccc2)c2cc(Cl)ccc21)NCc1ccc(Cl)cc1,-12.4%,
CCOC(=O)Cc1csc(NC(=O)CSc2ccc(Br)cc2)n1,-1.86%,
OCCNCc1cccc(OCc2ccccc2Cl)c1,-19%,
O=C(CCS(=O)(=O)c1ccc2c(c1)NC(=O)CO2)Nc1cccc(C(F)(F)F)c1,-2.62%,
CCOc1ccc(NC(=O)C2CCN(S(=O)(=O)c3cc(-c4noc(C)n4)ccc3C)CC2)cc1,4.51%,
Cc1cccc(-n2ccnc2SCC(=O)Nc2cccc3ccccc23)c1C,,14.1 µM (active)
COc1ccc(C2C(C(C)=O)=C(O)C(=O)N2CCc2c[nH]c3ccccc23)cc1 (centres undefined),,56.2 µM (active)
Cc1ccc(C(=O)N2c3ncnn3C3(CCCCC3)[C@@H]3CCCC[C@@H]32)cc1,-14.5%,

SMILES,"activity change, negative = inhibition",Potency
CC(=O)Nc1cccc(NC(=O)CSc2nccn2Cc2ccc(F)cc2)c1,-24.5%,
O=[N+]([O-])c1ccc(F)cc1Oc1nc(-c2cccnc2)nc2ccccc12,-16.4%,
CCCN(C(=O)Cn1ncc2c([nH]c3ccc(C)cc32)c1=O)c1ccccc1C,1.79% [at 57.1 µM],
S=C(c1ccccc1)N1CCCC1,5.22%,
Cc1ccc(C(=O)Nc2cc3c(cc2N2CCCC2)n(C)c(=O)c(=O)n3C)cc1,-21.3%,
CCN(CC)S(=O)(=O)c1ccc2c(c1)N(CC(=O)NCC(C)c1ccccc1)C(=O)CO2 (centres undefined),-35.7%,
c1ccc2sc(NN=C3CCCC3)nc2c1,1.97%,
COc1ccccc1CNc1nccn(-c2ccc(F)cc2)c1=O,-18.1%,
Cc1ccc(CSc2nc3ccsc3c(=O)n2CCC(C)C)cc1,78.6%,
Clc1cccc(-c2nc3nc4ccccc4nc3n2Cc2ccco2)c1,-8.99%,
Cc1ccccc1CNC(=O)CSc1nnc(C)c2c(C)n(-c3ccccc3)nc12,,inactive
CCc1ccc(N2C(=O)CN(S(=O)(=O)CC)CC2(C)C(=O)NC2CCCCC2)cc1 (centres undefined),3.92%,
Cc1ccc(N(CC(=O)NCC(C)c2ccccc2)S(=O)(=O)N(C)C)cc1 (centres undefined),3.62%,
O=C(NCc1ccccn1)c1ccc2nc(-c3ccco3)c(-c3ccco3)nc2c1,,11.2 µM (active)
CCOc1ccccc1CNC(=O)C1CCCN(S(=O)(=O)c2ccc3c(ccn3C)c2)C1 (centres undefined),-3.49%,
CCCC(=O)N1CCN(c2nc3c(OC)ccc(C)c3s2)CC1,-9.35%,
Cc1cccc(CC(=O)N2CC(=O)Nc3ccc(F)cc3C2c2ccccc2)c1 (centres undefined),-14.3%,
O=C(CCCCn1c(=O)c2ccccc2n(CC(=O)Nc2cccc(C(F)(F)F)c2)c1=O)NCc1ccc2c(c1)OCO2,1.18%,
N#Cc1ccccc1Cn1cnc2nc3c(cc2c1=O)CCCC3,-3.89%,
Cc1ccc(Nc2nnc(SCC(=O)c3cc4ccccc4o3)s2)cc1C,-32.6%,
Cc1cccc(Nc2nc(C)nc(N)c2S(=O)(=O)c2ccccc2)c1,-15.6%,
O=c1c2ccccc2c(-c2ccc(Br)cc2)nn1Cc1ccccc1,1.98%,
Cc1cccc(N2CCN(c3c(CN4CCCC4)c(=O)oc4ccccc34)CC2)c1C,-9.79%,
CC(=O)N1CCN(c2ccc(NCc3ccc(C(C)C)cc3)cc2)CC1,,35.5 µM (active)
